Laboratory results as given in PubChem BioAssay (NCI).
“And” between values parts separate entries of the source, which are not always exact repeats. Equal entries are not always repeated. This is part of a sample that, as a whole, favours compounds with a hit. Of some 79,000 tested, about 15% had one in any assay. Rule as the data show it: active = growth inhibition above about 70%; inactive = the rest.

Assays:
[1] = NCI Yeast Anticancer Drug Screen. Data for the rad50 strain (AID 155);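 also: 0% = growth of vehicle-only cultures of the same strain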; conditions: S. cerevisiae rad50 strain growth inhibition, active compounds read high; at 50.0 µM unless noted
Procedure, shortened: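 Inhibition values express reduced yeast growth in compound-treated cultures relative to vehicle-treated controls.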

[2] = NCI Yeast Anticancer Drug Screen. Data for the mec2-1 strain (AID 157); conditions: S. cerevisiae mec2-1 strain, active compounds read high; at 50.0 µM unless noted
Procedure, shortened: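 Each compound was tested on mec2-1 yeast, a strain altered in DNA damage repair or cell cycle control. Growth inhibition is reported relative to vehicle.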

[3] = NCI Yeast Anticancer Drug Screen. Data for the sgs1 mgt1 strain (AID 161);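 also: 0% = growth of cultures given vehicle only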; conditions: S. cerevisiae sgs1 mgt1 strain, active compounds read high; at 50.0 µM unless noted
Procedure, shortened: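 Test agents were incubated with a DNA-repair-mutant yeast strain. Growth was then read and compared against vehicle-treated controls.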

[4] = NCI Yeast Anticancer Drug Screen. Data for the cln2 rad14 strain (AID 165);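 also: 0% = growth equal to vehicle treated cultures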; conditions: S. cerevisiae cln2 rad14 strain, active compounds read high; at 50.0 µM unless noted
Procedure, shortened: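 Test compounds were added to cln2 rad14 yeast cultures; inhibition of growth was then determined by comparison with vehicle treatment.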

[5] = NCI Yeast Anticancer Drug Screen. Data for the bub3 strain (AID 167); conditions: S. cerevisiae bub3 mutant strain, active compounds read high; at 50.0 µM unless noted
Procedure, shortened: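 Steps: expose the mutant yeast strain to compound; grow alongside vehicle-treated cultures; measure growth; express inhibition against the vehicle cultures.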

[6] = NCI Yeast Anticancer Drug Screen. Data for the mlh1 rad18 strain (AID 175); conditions: S. cerevisiae mlh1 rad18 strain growth inhibition, active compounds read high; at 50.0 µM unless noted
Procedure, shortened: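 Inhibition values reflect reduced growth of mutant yeast versus vehicle-treated controls following compound exposure; the mutations affect DNA damage repair.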

Measured: growth inhibition

COc1ccc2c(c1)Cc1cc(NC(C)=O)ccc1-2
inactive: [1] -4.55% | [2] -11.2% | [3] 21.5% | [4] -47.9% | [5] 4.1% | [6] 13.1%

COC(=O)C1(c2ccccc2)N=C(c2ccc(C)cc2)ON1c1ccccc1 (configuration not stated)
inactive: [1] -5.95% | [2] 7.05% | [3] -7.85% | [4] 12.7% | [5] -1% | [6] 10.1%

CCC(c1cccc(C(=O)O)c1)C(C(C)=O)c1ccc(O)cc1 (configuration not stated)
inactive: [1] 0.8% | [2] -20.5% | [3] -6.1% | [4] -22.5% | [5] 4% | [6] -5.05%

CCOC(=O)C(SC(S(=O)(=O)c1ccccc1)S(=O)(=O)c1ccccc1)C(=O)OCC
inactive: [1] 33.3% | [2] -1.75% | [3] 21.2% | [4] 21.6% | [5] -2.05% | [6] 25.6%

ClCc1ccc(OCc2ccccc2)cc1
inactive: [1] -2.85% | [2] -1.45% | [3] -11.2% | [4] 9.3% | [5] -29.1% | [6] -6.25%

CCCCCCCCCCCCSC(=S)c1c(C)[nH]n(CCCCCCCCCCCC)c1=O
inactive: [1] 39.9% | [2] 25.9% | [3] 42.3% | [4] 26.2% | [5] 21.9% | [6] 12.8%

Cc1ccc2[nH]c(=O)[nH]c(=O)c2c1
inactive: [1] -5.85% | [2] -5% | [3] -4.5% | [4] -45.2% | [5] -3.5% | [6] -12.7%

N#Cc1[nH]c(=O)n(-c2ccccc2)c1N
inactive: [1] -40.2% | [2] -57.8% | [3] -60.2% | [4] -22.4% | [5] -17.2% | [6] -37%

O=C(Oc1cccc(O)c1)c1ccccc1
inactive: [1] -7.25% | [2] 11% | [3] -9.15% | [4] -18.8% | [5] 19.9% | [6] -6.1%

CCOC(=O)C(CC(C)C)NC(=O)c1c2nc3c(C(=O)NC(CC(C)C)C(=O)OCC)cc(NC(C)=O)c(C)c3oc-2c(C)c(=O)c1N (configuration not stated)
inactive: [1] 8.4% | [2] 34.5% | [3] 34.6% | [4] -4.95% | [5] -6.5% | [6] 48.8%

O=c1[nH]c2cccc([N+](=O)[O-])c2c2ccccc12
inactive: [1] 5.85% | [2] 26.6% | [3] 14.1% | [4] 23% | [5] -6.35% | [6] 11.2%

COc1ccc(C2=C(Cl)c3cc(OC)c(OC)cc3C2Cl)cc1 (configuration not stated)
inactive: [1] 14.8% | [2] 22.6% | [3] 21.2% | [4] 11.8% | [5] -0.45% | [6] -41.6%

O=C(O)CCCC1CCC(=O)CC1
inactive: [1] -0.4% | [2] -7.55% | [3] -8.1% | [4] -24.4% | [5] 0.5% | [6] 3.35%

Cn1c2c(c3ccccc31)CCN(CCCCN1CCN(c3ccccc3)CC1)C2=O
inactive: [1] 3.8% | [2] -17.5% | [3] -36% | [4] 3.55% | [5] -11.2% | [6] -7.35%

COC(=O)OCCOC(=O)OC
inactive: [1] 3.15% | [2] 1.5% | [3] -8.45% | [4] 18.1% | [5] 15.3% | [6] 9.5%

C=CCCn1nc(-c2ccccc2)oc1=O
inactive: [1] -8.35% | [2] -28.5% | [3] -19.2% | [4] -2.75% | [5] -26.9% | [6] 6.1%

Nc1c(Cl)ncnc1Nc1ccc(CCO)cc1
inactive: [1] -3.6% | [2] -9.25% | [3] 22.6% | [4] -60.3% | [5] -4.4% | [6] -8.75%

Clc1nc(-c2ccccc2)ns1
inactive: [1] 1.9% | [2] -9.3% | [3] -12.7% | [4] 1.45% | [5] -6.85% | [6] -10.4%

COC(=O)[C@H]1C2CC[C@@H]3C45C[C@@H](c6ccoc6)O[C@@H]4O[C@@H](O2)C31CCC5C (some centres not stated)
inactive: [1] 14.5% | [2] -18.4% | [3] 6.35% | [4] 5% | [5] -30.1% | [6] 14.9%

Oc1cc2c(cc1C(Nc1ncccn1)c1ccc3c(c1)OCO3)OCO2 (configuration not stated)
inactive: [1] -0.4% | [2] 6.8% | [3] 12.8% | [4] -16.3% | [5] 19.4% | [6] 15.3%

CCOP(=O)(C/C(=N/NC(C)(C)C)C(=O)Nc1nc2ccc(C)cc2s1)OCC
inactive: [1] -14% | [2] 3.7% | [3] -26.1% | [4] -30.4% | [5] -0.5% | [6] -18.6%

CC(C)(C)c1cc2c(O)c3cccc4c(=O)c5cccc6c5-c(c34)c2c(c1)c6=O
inactive: [1] 33.9% | [2] 15.1% | [3] -26.8% | [4] 7.2% | [5] 4.8% | [6] -11.2%

O=C1c2ccccc2C(=O)c2c3c(cc(NCCNCCO)c21)N(CCO)CCN3
inactive: [1] 29.4% | [2] 18.4% | [3] 33.8% | [4] 10.3% | [5] 34.8% | [6] 29.1%

CN1CCc2nc[nH]c2C1
inactive: [1] 17.2% | [2] -4.95% | [3] 3.2% | [4] 10.1% | [5] 6.4% | [6] 10.1%

N#Cc1ccc(/C=C(/C(=O)c2ccccc2)c2ccccc2)cc1
inactive: [1] 7.35% | [2] -31.9% | [3] 0.2% | [4] 6.85% | [5] -23.8% | [6] -3.35%

CC1C(C)(C)C23CC12C1(OCCO1)C3Br (configuration not stated)
inactive: [1] -11.4% | [2] -4.4% | [3] -6.6% | [4] 14.6% | [5] 10.8% | [6] 25.4%

CCCCOc1ccc(Nc2cc(Cl)ccc2C(=O)O)cn1
inactive: [1] -29.2% and 48.1% | [2] -14.2% and 23.7% | [3] -25.6% and 44.4% | [4] -12.6% and 37.7% | [5] -36.1% and 35% | [6] -22.6% and 25.1%

CCCCCCCCN(CCCCCCCC)CC(O)c1cc(Cl)c(Cl)c(Cl)c1 (configuration not stated)
inactive: [1] 24.1% | [2] 12.3% | [3] 47.4% | [4] 53.9% | [5] 18.6% | [6] 33%

O=C(Nc1ccc(-c2cn3ccccc3n2)cc1)c1ccccc1O
inactive: [1] 7.7% | [2] -11.8% | [3] 20.6% | [4] 36.1% | [5] 10.2% | [6] 4.75%

CCc1c(C)[nH]c2ccc([N+](=O)[O-])cc12
inactive: [1] 18.2% | [2] 3.25% | [3] 6.7% | [4] 19.9% | [5] 23.2% | [6] 26.4%

CC1(C)CC(=O)C=C(n2ccccc2=O)C1
inactive: [1] 2.7% | [2] -5.3% | [3] 0.15% | [4] 7.5% | [5] -19.8% | [6] -1.8%

CCOC(=O)c1c(C(=O)OCC)c2cccn2c2c1cnn2-c1ccccc1
inactive: [1] -0.85% | [2] 1.65% | [3] 5.1% | [4] 5.55% | [5] -20.8% | [6] -2.55%

Nc1cc(S(=O)(=O)O)c(O)c2c1C(=O)c1c(O)c(S(=O)(=O)O)cc(N)c1C2=O
inactive: [1] -17.6% | [2] -1.75% | [3] -2.55% | [4] -12.8% | [5] -9.35% | [6] -18%

CCCCCCCC/C=C\CCCCCCCC(=O)NC(C)(C)C(=O)O
inactive: [1] -16.2% | [2] -15.7% | [3] -9.5% | [4] 62.6% | [5] 32.2% | [6] -36.4%

CCOc1ccc(OCC)cc1
inactive: [1] 3.6% | [2] -0.65% | [3] -9.05% | [4] -29.3% | [5] -11.1% | [6] 4.65%

C=CCOC(=O)c1ccccc1
inactive: [1] 11.3% | [2] 6.5% | [3] 2.55% | [4] 11.4% | [5] -9.55% | [6] -16.6%

CC(C)CCOC=O
inactive: [1] 38.1% | [2] 28.4% | [3] 22.8% | [4] 21.6% | [5] 24.9% | [6] 30.5%
